This assay is described as follows: compound autofluorescence in calcium buffer – biochemical, fluorescence, no RTF in test wells, artefact control for cardiac thin filament activator project, dose response (AID 504697).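 Also: emission near 535 nm under roughly 485 nm excitation as for IANBD.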 To be noted: compound-only fluorescence in RTF assay buffer with Ca2+ (no RTF in test wells), artifact counterscreen. Background: The purpose of a counterscreen is to sort out artefacts and off-target activity.

Unmarked numbers belong to inactive results. Activity calls are given as the source filed them.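 The calls were made as follows: active = EC50 at or below 10 µM; inactive = EC50 above 10 µM.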

Usually EC50 stands for the concentration at which the effect is half-maximal. As for `O=[N+]([O-])c1ccc(NN=Cc2cccc3ccccc23)nc1`, the EC50 is 62.7 µM. As for `Cc1ccc(C)c(C(=O)CSc2n[nH]c(C(C)C)n2)c1`, the figure is more than 71.5 µM. As for `Cc1ccc(C)c(N2CCN(C(=O)CN3C(=S)NC(C)(C)CC3C)CC2)c1` (stereo unspecified), the figure is more than 71.5 µM; as for `Cc1ccc(-c2ccc(OC(=O)c3ccc(=O)[nH]c3)c(C)c2)cc1`, more than 71.5 µM. Consider `O=C1c2ccccc2C(Nc2cccnc2)N1Cc1ccccc1Cl` (stereo unspecified), for which the EC50 was more than 71.5 µM. As for `CCOC(=O)c1sc(N)c(C#N)c1COC(=O)CNC(=O)c1cc(OC)c(OC)c(OC)c1`, the figure is 49.3 µM. As for `O=C(Nc1ccc2c(c1)OCCO2)c1cccc(Cl)c1Cl`, the figure is more than 71.4 µM; as for `O=C(O)c1ccc(NC(=S)NC(=O)c2ccc(-c3ccccc3)cc2)cc1`, more than 71.5 µM; as for `S=c1[nH]nc(-c2ccc(Cl)cc2)n1-c1ccc2c(c1)OCCO2`, more than 71.5 µM.

For the compound `O=[n+]1c2c(n([O-])c3ccccc31)CCC2`, the EC50 was more than 71.5 µM. As for `CNc1ccccc1C(C)(C)c1cc(C)[nH]n1`, the figure is more than 71.5 µM.

Consider `Cc1ccnc2nc(C(=O)OCC(=O)NCCc3ccccc3)nn12`, for which the EC50 is more than 71.5 µM. As for `C/C(O)=c1/ccc2cccc3nc(C)nc1c23`, the figure is more than 23.8 µM. Turning to `CCn1cc(C(=O)NCCC(=O)NCCO)c(=O)c2cc3c(cc21)OCO3`, the EC50 is more than 71.4 µM. For `Cc1ccc(N2C3=C(C(=O)CC(C)(C)C3)C(c3cn(C)nc3C)C3=C2CC(C)(C)CC3=O)cc1`, the EC50 was 17.1 µM. Regarding `Cc1ccnc(N/C=C(\C#N)c2nc(-c3cccc(Br)c3)cs2)c1`, the concentration giving a half-maximal response (EC50) was 1.59 µM (active). As for `COc1ccc(CNC(=O)c2sc(=S)n(-c3ccccc3)c2N)cc1`, the figure is more than 71.5 µM; as for `O=C(Cn1cnc2c(cnn2-c2ccccc2)c1=O)Nc1ccc(S(=O)(=O)N2CCOCC2)cc1`, more than 71.5 µM. As for `COc1ccc2nc(C)c3cc(C)oc3c2c1`, the figure is more than 71.4 µM; as for `C[C@@H](C(=O)N1CCNCC1)n1cc(CCCN=C(N)N)nn1`, more than 71.5 µM; as for `COc1ccc(/C=C2\SC(=S)N(CCCC(=O)Nc3ccccc3C(=O)O)C2=O)cc1OC`, 53.3 µM. On to `c1ccc(Cn2c(-c3ccccc3)nc3nc4ccccc4nc32)cc1`, for which the EC50 was more than 71.5 µM. As for `CCCN1CCc2c(sc(NC(=S)NC(=O)c3ccccc3)c2C#N)C1`, the figure is more than 71.5 µM; as for `COc1ccccc1NS(=O)(=O)c1cc(NC(=O)c2cc3ccccc3oc2=O)ccc1C`, more than 71.5 µM; as for `CCCNC(=O)Cn1c(=O)/c(=C\c2ccc(-c3ccc([N+](=O)[O-])cc3)o2)s/c1=C\C(=O)C(C)(C)C`, 0.335 µM (active). As for `COc1cc(N2CCCC2)c(OC)cc1/C=C1/NC(=S)NC1=O`, the figure is 4.35 µM (active). As for `CC(=O)/C(C=Nc1noc(C)c1Br)=C(\C)O`, the figure is more than 71.6 µM; as for `O=C(c1ccc(COc2ccccc2Br)o1)N1N=C(C(F)F)CC1(O)C(F)F` (stereo unspecified), more than 71.5 µM; as for `Cc1ccc(/C=C2/SC(=O)NC2=S)o1`, more than 23.8 µM. As to `O=C(O)CCC(=O)Nc1cc(C(F)(F)F)cc(C(F)(F)F)c1`, the EC50 is more than 71.4 µM. As for `O=C(OCCN1C(=O)c2cccc3c(N4CCOCC4)ccc(c23)C1=O)c1ccc(Cl)cc1Cl`, the figure is 2.52 µM (active).

For the origin of these results see PubChem BioAssay AID504697 (The Scripps Research Institute Molecular Screening Center, 2011).
